In PubChem BioAssay AID493169 (National Center for Advancing Translational Sciences (NCATS), 2011):
Inconclusive results are not listed. Activity calls are given as the source filed them. The call rests on the fitted dose curve; in most records, active means well fitted inhibition curve with a large enough effect; inconclusive means small, poorly fitted or top-dose-only effect; inactive means flat fitted curve, though single readings scatter.

experiment: CHOP2 Reporter Counterscreen Assay for Inhibitors of Ubiquitin-specific Protease USP2a; conditions: purified enterokinase, fluorogenic substrate, 485/531 nm; series mostly up to 38.3 µM; activity change, negative = inhibition: at the top concentration;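 further: activated enterokinase alone at 50 pM in a cell-free format rather than USP2a or CHOP2; nearly all actives have a fitted effect of over 55% in size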
How it was run: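 Fluorescence (485/531 nm) read 10 min after adding 25nM reporter substrate to 50 pM activated EK preincubated 30 min RT with compound; Tris pH 8.0/CaCl2/CHAPS buffer. Data normalized to buffer-alone inhibition; concentration-response curves fitted.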
On the % scale 0 is the no-effect control and ±100 the full control effect; potency means the concentration at half of the fitted maximal effect.

Question: With `O=C(Nc1ccc2c(c1)OCO2)NC1(C(F)(F)F)Oc2ccccc2O1` as the molecule, how does the “activity change, negative = inhibition” value read?
Answer: -0.462% (inactive)

Question: With `NS(=O)(=O)c1ccc(N=Nc2c(O)c(C(=O)O)cc3ccccc23)cc1` as the molecule, how does the Potency read?
Answer: 11.2 µM (active)

Question: With `COC(=O)c1c(O)c2c([nH]c1=O)CCCC2` as the molecule, how does the “activity change, negative = inhibition” value read?
Answer: 3.84% (inactive)

Question: With `COc1ccc(-n2c(=S)[nH]c3cc(C(=O)Nc4cc(OC)c(OC)c(OC)c4)ccc3c2=O)c(OC)c1` as the molecule, how does the “activity change, negative = inhibition” value read?
Answer: -0.87% (inactive)

Question: For `O=C(OCC(=O)N1CCCCC1)c1cc2ccccc2cc1O`, which “activity change, negative = inhibition” value is on record?
Answer: 0.355% (inactive)

Question: With `C[C@@H]1CC[C@]2(C(=O)O)CC[C@]3(C)C(=CCC4[C@]56CC[C@@](O)(OC5)C(C)(C)C6CC[C@]43C)C2[C@H]1C` (some centres not stated) as the molecule, how does the “activity change, negative = inhibition” value read?
Answer: -24.5% (inactive)

Question: With `CC(C)OCCCNC(=O)CN1C(=O)CC(C)(C)S(=O)(=O)c2ccccc21` as the molecule, how does the “activity change, negative = inhibition” value read?
Answer: -2.55% (inactive)

Question: For `COc1ccc(/C=C2/SC(=S)N(c3ccc(S(=O)(=O)Nc4nccs4)cc3)C2=O)cc1`, which Potency is on record?
Answer: 11.2 µM (active)

Question: With `NC(=O)c1ncc(C(F)(F)F)cc1Oc1cccc(F)c1` as the molecule, how does the “activity change, negative = inhibition” value read?
Answer: -0.938% (inactive)

Question: For `O=C(N/N=C/C=C/c1ccccc1)c1ccncc1`, which “activity change, negative = inhibition” value is on record?
Answer: 6.48% (inactive)

Question: For `CCCSCCCNC(=O)CC1Oc2ccccc2NC1=O` (configuration not stated), which “activity change, negative = inhibition” value is on record?
Answer: -2.32% (inactive)

Question: With `O=C(COc1ccccc1)N1CCN(C(=O)Cc2ccccc2)CC1` as the molecule, how does the “activity change, negative = inhibition” value read?
Answer: 1.53% (inactive)

Question: With `Cc1ccc(Nc2nc(N)nc(CN3CCN(C(=O)c4ccco4)CC3)n2)cc1Cl` as the molecule, how does the “activity change, negative = inhibition” value read?
Answer: -5.49% (inactive)

Question: With `CC(CN1CCCCC1)OC(=O)c1ccc(Cl)cc1` (configuration not stated) as the molecule, how does the “activity change, negative = inhibition” value read?
Answer: 0.866% (inactive)

Question: Which Potency does the source give for `O=C(Nc1cccc(S(=O)(=O)NC2=NCCC2)c1)c1cc(-c2ccco2)nc2ccccc12` here?
Answer: 1.78 µM (active)

Question: Which “activity change, negative = inhibition” value does the source give for `CCOc1ccc(NC(=O)N(CCCN2CCOCC2)Cc2cccnc2)cc1` here?
Answer: 5.89% (inactive)

Question: For `O=S(=O)(c1ccccc1)N(CC1CO1)c1cc(Cl)ccc1Cl` (configuration not stated), which “activity change, negative = inhibition” value is on record?
Answer: 2.84% (inactive)
